This note sets out measurements from article PMC8384837, “Expanding the binding specificity for RNA recognition by a PUF domain”.

Common to all, as to experiment: yeast three-hybrid, YBZ-1, SC-Leu-His + 0.5 mM 3-AT, 4 days
What all share (conditions): tags: N-Gal4 AD-HA kept; label: inside an RPR1-promoter hybrid RNA with tandem MS2 sites; ssRNA

The target of one assay is PUM1 PUF domain R4-DWL (Homo sapiens, UniProt Q14671 828-1176, N971D;H972W;Q975L). The method, boiled down: (§1)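 Each repeat of the Pumilio-1 PUF domain was randomized at its three base-contacting residues, and these libraries were co-expressed from a centromeric plasmid with matching RNA elements in strain YBZ-1. After four days on SC-Leu (input) or SC-Leu-His + 0.5 mM 3-AT (selection), the repeat regions were PCR-amplified and Illumina-sequenced. The interaction score compares variant frequency between input and selection as a log change, computed in log2 with a pseudocount of 1 for absent variants.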

Another assay concerns the target T1, PUM1 PUF domain R6-LFT (Homo sapiens, UniProt Q14671 828-1176, N1043L;Y1044F;Q1047T).
T1 sequence: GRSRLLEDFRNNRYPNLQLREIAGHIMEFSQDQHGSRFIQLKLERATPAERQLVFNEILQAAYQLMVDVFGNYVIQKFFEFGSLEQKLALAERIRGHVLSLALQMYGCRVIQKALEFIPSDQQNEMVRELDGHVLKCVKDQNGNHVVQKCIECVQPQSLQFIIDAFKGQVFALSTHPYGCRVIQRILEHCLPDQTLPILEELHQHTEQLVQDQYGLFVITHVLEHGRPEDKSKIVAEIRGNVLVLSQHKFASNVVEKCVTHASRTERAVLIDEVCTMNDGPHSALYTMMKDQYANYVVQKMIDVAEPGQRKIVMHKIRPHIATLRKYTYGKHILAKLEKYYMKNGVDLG
The method, boiled down:
as §1

The target in a further assay is PUM1 PUF domain R5-FQR (Homo sapiens, UniProt Q14671 828-1176, C1007F;R1008Q;Q1011R). In a few lines:
as §1

The target of a further assay is PUM1 PUF domain R5-KHA (Homo sapiens, UniProt Q14671 828-1176, C1007K;R1008H;Q1011A). The method, boiled down: as §1
A further assay deals with PUM1 PUF domain R7-LFR (Homo sapiens, UniProt Q14671 828-1176, S1079L;N1080F;E1083R). The method, boiled down: as §1
Another assay has as its target PUM1 PUF domain R3-RIC (Homo sapiens, UniProt Q14671 828-1176, C935R;R936I;Q939C). In a few lines:
as §1

The target of another assay is PUM1 PUF domain R3-LWQ (Homo sapiens, UniProt Q14671 828-1176, C935L;R936W). In a few lines: as §1

Consider “GGCUAGAACUAGUGGAUCCCCCGGCGCCCGGCGGCUCGAGCCCGGGUAAGUGUAUAUAGUCUGCAUGCCGCCGGGCGCCAUGCCUGCAGGUCGACUCUAGAAAACAUG”, for which, in the assay with PUM1 PUF domain R4-DWL, the binding signal was 5.76 log2 enrichment (interaction score). On to “GGCUAGAACUAGUGGAUCCCCCGGCGCCCGGCGGCUCGAGCCCGGGUAAGUGAAAAUAGUCUGCAUGCCGCCGGGCGCCAUGCCUGCAGGUCGACUCUAGAAAACAUG”, for which the binding signal in the assay with PUM1 PUF domain R6-LFT is 6.33 log2 enrichment (interaction score). Take “GGCUAGAACUAGUGGAUCCCCCGGCGCCCGGCGGCUCGAGCCCGGGUAAGUGUCAAUAGUCUGCAUGCCGCCGGGCGCCAUGCCUGCAGGUCGACUCUAGAAAACAUG”: the binding signal with PUM1 PUF domain R5-FQR is 2.5 log2 enrichment (interaction score); with PUM1 PUF domain R5-KHA it was 6.11 log2 enrichment (interaction score). On to “GGCUAGAACUAGUGGAUCCCCCGGCGCCCGGCGGCUCGAGCCCGGGUAAGUCUAAAUAGUCUGCAUGCCGCCGGGCGCCAUGCCUGCAGGUCGACUCUAGAAAACAUG”, for which, in the assay with PUM1 PUF domain R7-LFR, the binding signal is 4.97 log2 enrichment (interaction score).

Consider “GGCUAGAACUAGUGGAUCCCCCGGCGCCCGGCGGCUCGAGCCCGGGUAAGUUUAAAUAGUCUGCAUGCCGCCGGGCGCCAUGCCUGCAGGUCGACUCUAGAAAACAUG”, for which, in the assay with PUM1 PUF domain R7-LFR, the binding signal is 5.84 log2 enrichment (interaction score). In the case of “GGCUAGAACUAGUGGAUCCCCCGGCGCCCGGCGGCUCGAGCCCGGGUAAGUGUAAUUAGUCUGCAUGCCGCCGGGCGCCAUGCCUGCAGGUCGACUCUAGAAAACAUG”, the binding signal was 3.78 log2 enrichment (interaction score) with PUM1 PUF domain R3-RIC and 4.13 log2 enrichment (interaction score) with PUM1 PUF domain R3-LWQ.
